Screening results deposited in PubChem by National Center for Advancing Translational Sciences (NCATS).
SW480 rerep: induces DNA re-replication in SW480 colon adenocarcinoma cells | Potency, µM (doses to about 46.1 µM), hits mostly activators | AID 624297 | 340,000 tested, 1.8% active | SW480 DNA re-replication, Hoechst DNA content imaging, 48 h; note: nearly all actives have a fitted effect of over 55% in size
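Quantitative HTS format with DMSO vehicle controls; 48 hr drug incubation at 37 C, then 40 min Hoechst staining and scanning imager measurement at 405 nm excitation.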
RORgamma inh: ROR gamma (mouse) transcription inhibition. P51450. Drosophila S2 Gal4-RORgamma UAS-luciferase reporter, 20 h. Potency, µM (titrated, usually from 53.6 µM), actives largely listed as inhibitors. 310,000 tested, 5.4% active. AID 2551; note: nearly all actives have a fitted effect of over 60% in size
Target sequence (P51450 whole entry, looked up, the tested form may be a part): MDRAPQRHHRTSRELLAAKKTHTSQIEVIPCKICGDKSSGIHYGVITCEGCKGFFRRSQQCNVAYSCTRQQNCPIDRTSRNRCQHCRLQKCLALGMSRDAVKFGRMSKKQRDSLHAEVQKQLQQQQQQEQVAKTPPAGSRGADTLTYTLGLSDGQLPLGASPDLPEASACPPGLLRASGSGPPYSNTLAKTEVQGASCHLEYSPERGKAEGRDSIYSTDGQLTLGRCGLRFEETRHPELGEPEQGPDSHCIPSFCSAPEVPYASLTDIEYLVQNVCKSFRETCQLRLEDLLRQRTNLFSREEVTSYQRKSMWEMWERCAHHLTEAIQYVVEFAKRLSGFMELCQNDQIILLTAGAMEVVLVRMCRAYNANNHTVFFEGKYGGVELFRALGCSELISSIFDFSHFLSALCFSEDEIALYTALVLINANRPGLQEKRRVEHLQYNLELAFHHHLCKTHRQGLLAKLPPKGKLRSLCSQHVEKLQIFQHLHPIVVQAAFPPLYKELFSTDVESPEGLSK
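Luciferase reporter read in Schneider cells carrying Gal4-RORγ (mouse) and UAS-Photinus luciferase; cells given compound 1 h before 700 uM copper sulfate induction, then incubated 20 h at ambient temperature.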
MCF10A rereplic: inducers of DNA re-replication in MCF 10A breast cells | MCF 10A DNA re-replication, Hoechst nuclear intensity, 48 h | 350,000 tested, 2.9% active | Potency, µM (highest dose often 46.1 µM), most hits filed as activators; note: nearly all actives have a fitted effect of over 50% in size
KB-3-1 tox: kills parental KB-3-1 adenocarcinoma cells. AID 1347075. KB-3-1 viability, CellTiter-Glo ATP luminescence, 72 h. Potency, µM (highest dose often 46.1 µM), actives largely listed as cytotoxic. 400,000 tested, 1.4% active; note: nearly all actives have a fitted effect of over 60% in size
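Parental KB-3-1 adenocarcinoma cells in phenol-red-free DMEM with 10% FBS were pin-treated with compounds at several concentrations, incubated 72 h at 37 °C, and viability read by CellTiter-Glo luminescence; concentration-effect curves were fitted after normalization.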
KB-V1 MDR tox: kills drug-selected multidrug resistant KB-V1 cells; KB-V1 MDR cells viability, CellTiter-Glo, 72 h; Potency, µM (series often up to 46.1 µM), hits mostly cytotoxic; 400,000 tested, 3.4% active; AID 1347076; note: nearly all actives have a fitted effect of over 60% in size
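Drug-selected KB-V1 cells, grown in DMEM lacking phenol red with 10% FBS, receive compound titrations; after three days at 37 degrees C, surviving cell ATP is quantified by CellTiter-Glo luminescence and responses normalized and curve-fitted.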
Gal4-VP16 FLuc: inhibits Gal4-VP16 luciferase reporter, ROR gamma counter-screen | Drosophila S2 Gal4-VP16 UAS-luciferase, luminescence, 20 h | Potency, µM (titrated, usually from 53.6 µM), usual class: inhibitors | 310,000 tested, 3.5% active;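 note: Gal4-VP16 expression switched on by copper sulfate through the metallothionein promoter; nearly all actives have a fitted effect of over 50% in size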
Numbers stand for hits; 0 = inactive; ? = inconclusive; - = not tested or not shown; ! = a repeat was not active; [ ] = dose if it differs, or a comment. Compounds with a hit are over-represented: about 10% of the library has one in this group of screens. Calls come from the whole dose curve; as a rule, active = well fitted curve in the direction sought with a large enough effect; inconclusive = small, poorly fitted or top-dose-only effect, or another doubt; inactive = no such curve, though single readings can be large; an effect the other way counts as inactive or inconclusive.

SMILES	SW480 rerep	RORgamma inh	MCF10A rereplic	KB-3-1 tox	KB-V1 MDR tox	Gal4-VP16 FLuc
N#Cc1c(C(F)(F)F)cc(-c2ccccc2)nc1SCC(=O)Nc1sc2c(c1C#N)CCC2	0	0	0	?	?	0
Nc1cc2c3ccccc3ccc2c2ccccc12	20.6µM	-	?	?	0	-
COc1ccccc1NC(=O)Cn1c(=O)n(-c2ccc(C)cc2)c(=O)c2c1cnn2C	-	-	-	0	0	-
Cc1cc(/C([O-])=C(/C(=S)Nc2ccc(F)cc2)[n+]2ccccc2)c(C)n1-c1ccc(F)cc1	0	?	0	0	23µM	0
CCN(CC)C(=O)C1=C(C)N(Cc2ccccc2)C(=O)C(CC(=O)NCC2CCCCC2)C1 (stereo not given)	-	-	-	0	0	-
O=C(CSc1ccc(-c2ccncc2)nn1)N1CCN(c2ccccc2)CC1	0	0	0	0	15µM	0[10 µM]
Cn1nc(-c2ccc(OCC(=O)Nc3cccnc3)cc2)c2ccccc2c1=O	0	1.78µM	?	?	?	15.8µM
CCCCc1ccc(N/C(N)=N/c2nc(C)cc(C)n2)cc1	?	0	?	?	6.51µM	?
COc1ccc(OC)c2[nH]c(=O)c(CCNC(=S)NC(C)(C)C)cc12	0	4.5µM	0	0	0	11µM
CC1(C)CC2CC(C)(CN2C(=O)NC(=O)c2ccccc2)C1 (stereo not given)	0	0	0	0	?	0
O=C(Nc1sc2c(c1C(=O)NCc1ccccc1)CCCC2)c1cc(=O)c2cc(Cl)ccc2o1	-	-	-	0	?	-
COC(=O)c1ccc(C(NC(=O)OCc2ccccc2)/C(F)=C/[C@@H](C)C(=O)NCc2cccnc2)cc1 (stereo not given in full)	-	0	-	-	-	0
COC(=O)c1ccc(NC(=O)c2c(NCc3ccc(C)o3)sc3c2CCCC3)cc1	-	-	-	0	0	-
O=C(NCc1cccs1)C1CCN(c2nc3ccccc3o2)CC1	0	0	0	0	0	0
Cc1cc2[nH]c3ccccc3c2c(C)n1	0	0	?	?	16µM	0
CCCCNc1nc(C)nc2c1nc(-c1ccccc1)n2CC1CCCN1CC (stereo not given)	-	?	-	-	-	0
Cc1cc(S(=O)(=O)NCCC2=CCCCC2)ccc1Br	0	-	?	0	?	-
O=C(CSc1nnc(-c2ccc3c(c2)OCO3)o1)Nc1ncc(Cl)cc1Cl	?	0.794µM	13µM	0	?	0.562µM
CC(C)NC(=O)c1ccc2c(=O)n(C3CCCC3)c(=S)[nH]c2c1	0	0.1µM	0	0	0	?
CC(C)CN1C(=O)CSCC1(C)C(=O)NC(C)C (stereo not given)	-	-	-	0	0	-
COc1ccc(CCNC(=O)CCSCc2ccccc2Cl)cc1OC	-	-	-	0	?	-
c1ccc2c(c1)oc1c(Nc3ccc(CN4CCOCC4)cc3)ncnc12	0	0	16µM	?	18µM	0
COC(=O)c1ccc(NC(=O)c2cc(-c3ccccn3)nc3ccccc23)cc1	0	0	0	0	0	0
CCOC(=O)c1cc2c(C)n(-c3ccc(C)cc3)c(C)c2ccc1=O	?	0	0	21µM	5.8µM	10µM
O=C(C#Cc1ccccc1)Nc1cccc(F)c1	?	-	?	23.1µM	?	-
SMILES	SW480 rerep	RORgamma inh	MCF10A rereplic	KB-3-1 tox	KB-V1 MDR tox	Gal4-VP16 FLuc
Cc1ccc(OCC(=O)N(c2ccccn2)C2CCCCC2)c(C)c1	0	0	0	0	18µM	0
CCOc1cc(/C=N/NC(=O)c2ccncc2)ccc1OC(=O)c1ccccc1	0	0	?	0	?	0
C#CCN(C)CC/C=C1\c2ccccc2CSc2ccccc21	16µM	?	?	0	0	0
CC(/C=C/c1ccc(N(C)C)cc1)=N\N=C(/N)SC1CC(=O)N(c2ccc(C(=O)O)cc2)C1=O (stereo not given)	0	0.794µM	0	0	0	2.24µM
CCc1ccccc1NC(=S)NNC(=O)c1ccccc1Cl	0	?	0	0	0	0
COc1ccc2cc(C3CC(c4ccco4)=NN3S(=O)(=O)c3ccccc3)c(Cl)nc2c1 (stereo not given)	0	0	0	0	15µM	0
COc1ccc(C2C(=O)N(C3CCCCC3)CC(=O)N2CCc2ccccc2)cc1OC (stereo not given)	0	0	0	0	0	0
CC(C)C[C@H](NC(=O)[C@@H]1CCCN1C(=O)[C@H](Cc1ccccc1)NC(=O)[C@H](C)NC(=O)[C@H](CCC(=O)O)NC(=O)[C@H](C)NC(=O)[C@H](CO)NC(=O)[C@H](CCC(=O)O)NC(=O)[C@H](CC(=O)O)NC(=O)[C@H](CCC(=O)O)NC(=O)[C@H](C)NC(=O)CNC(=O)[C@H](CC(N)=O)NC(=O)[C@@H]1CCCN1C(=O)[C@H](Cc1ccc(O)cc1)NC(=O)[C@@H](NC(=O)[C@H](CCCCN)NC(=O)[C@@H](NC(=O)[C@@H]1CCCN1C(=O)[C@@H](N)CCCNC(=N)N)C(C)C)C(C)C)C(=O)N[C@@H](CCC(=O)O)C(=O)N[C@@H](Cc1ccccc1)C(=O)O	-	0	-	-	-	0
Cc1ccccc1C(=O)Nc1cccc(C(=O)N/N=C/c2cc(Cl)cc([N+](=O)[O-])c2O)c1	?	1.12µM	0	?	?	2.51µM
O=C(NCc1ccccc1)C1(C(F)(F)F)CC(CCCO)CCCO1 (stereo not given)	0	0	0	0	0	0
Cc1nc(NCCN2CCOCC2)c2oc3ccccc3c2n1	0	0	0	0	0	0
COc1ccc(Cl)cc1NC(=O)NNC(=O)c1ccccn1	0	4.47µM	0	0	0	7.08µM
CCN(CC)CCCn1c(=S)[nH]c2ccccc2c1=O	0	?	0	0	0	0
Cc1ccccc1/C=N/Nc1nc2ccccc2c(=O)n1O	?	7.1µM	0	0	?	?
Cc1cc(C)c(Cn2c(CCNC(=O)c3ccco3)nc3ccccc32)c(C)c1	-	-	-	0	0	-
COc1cc(CN2C(=S)NC(C)(C)CC2(C)O)cc(OC)c1 (stereo not given)	0	3.5µM	0	0	0	11µM
COc1ccc2c(c1)C(=NNc1ccc(C(=O)O)cc1)c1cc(OC)ccc1-2	0	0	0	0	0	0
CC(/C=N/NC(=O)c1cc(-c2ccncc2)nc2ccccc12)=C\c1ccco1	0.92µM	0	?	?	1.46µM	0
Cn1cc(-c2cc3n(n2)CCC(=O)N3CCCC(=O)NCc2ccccc2)c2ccccc21	-	-	-	0	0	-
CCCCNc1c(-c2ccc(SC3CCCCC3)cc2)nc2ccccn12	0	-	?	?	21µM!	-
Cc1c(CNCc2ccc(OC(C)C)cc2)c(C(=O)O)c(C)n1Cc1ccc(Cl)cc1	-	-	-	?	0	-
CCOC(=O)c1ccc(NC(=O)C2=C(C)C(=O)OC23CCN(C(C)C)CC3)cc1	-	-	-	0	0	-
Cc1ccc(S(=O)(=O)Nc2cc(Cl)c3oc4c(c3c2)CCCC4)cc1	-	-	-	?	0	-
O=C(N/N=C\c1ccc(O)c([N+](=O)[O-])c1)c1ccccc1-n1cccc1	0	0	0	0	16µM	0
N#Cc1cnc(SCC(=O)c2ccccc2)nc1N	0	0[0.365 µM]	?	0	0	-
CCCCC[C@H](O)/C=C/[C@@H]1[C@@H](C/C=C\CCCC(=O)O)[C@@H](O)C[C@@H]1O	-	0	-	-	-	0
CCOC(=O)CCN1C(=O)[C@@H]2[C@H]3C(=CC[C@H]2C1=O)C(=O)[C@H]1O[C@H]1[C@H]3O	-	2.2µM	-	-	-	0[10 µM]
COc1cc2nc(NCCc3cccc(C)c3)n3nc(-c4ccccc4)nc3c2cc1OC	-	-	-	0	0	-
N#Cc1ccc(N2CCN(S(=O)(=O)c3ccc4c(c3)CC(=O)N4)CC2)cc1	-	-	-	?	0	-
